{
  "source": "paper PMC4336329",
  "about": "(PLoS ONE, 2015)",
  "note": "Out of some 310,000 compounds screened, about 14,000 (4.5%) showed an effect of 50% or more. The effect is printed as a negative number. What follows is part of a selection rich in strong results, with near analogues and random picks from the rest.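 Further: peak tail current of the secondary pulse compared with the same well before compound.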",
  "data": [
    {"biological_target": "human ether-à-go-go-related gene (hERG) potassium channel (human, UniProt Q12809)", "sequence (Q12809 whole entry, looked up)": "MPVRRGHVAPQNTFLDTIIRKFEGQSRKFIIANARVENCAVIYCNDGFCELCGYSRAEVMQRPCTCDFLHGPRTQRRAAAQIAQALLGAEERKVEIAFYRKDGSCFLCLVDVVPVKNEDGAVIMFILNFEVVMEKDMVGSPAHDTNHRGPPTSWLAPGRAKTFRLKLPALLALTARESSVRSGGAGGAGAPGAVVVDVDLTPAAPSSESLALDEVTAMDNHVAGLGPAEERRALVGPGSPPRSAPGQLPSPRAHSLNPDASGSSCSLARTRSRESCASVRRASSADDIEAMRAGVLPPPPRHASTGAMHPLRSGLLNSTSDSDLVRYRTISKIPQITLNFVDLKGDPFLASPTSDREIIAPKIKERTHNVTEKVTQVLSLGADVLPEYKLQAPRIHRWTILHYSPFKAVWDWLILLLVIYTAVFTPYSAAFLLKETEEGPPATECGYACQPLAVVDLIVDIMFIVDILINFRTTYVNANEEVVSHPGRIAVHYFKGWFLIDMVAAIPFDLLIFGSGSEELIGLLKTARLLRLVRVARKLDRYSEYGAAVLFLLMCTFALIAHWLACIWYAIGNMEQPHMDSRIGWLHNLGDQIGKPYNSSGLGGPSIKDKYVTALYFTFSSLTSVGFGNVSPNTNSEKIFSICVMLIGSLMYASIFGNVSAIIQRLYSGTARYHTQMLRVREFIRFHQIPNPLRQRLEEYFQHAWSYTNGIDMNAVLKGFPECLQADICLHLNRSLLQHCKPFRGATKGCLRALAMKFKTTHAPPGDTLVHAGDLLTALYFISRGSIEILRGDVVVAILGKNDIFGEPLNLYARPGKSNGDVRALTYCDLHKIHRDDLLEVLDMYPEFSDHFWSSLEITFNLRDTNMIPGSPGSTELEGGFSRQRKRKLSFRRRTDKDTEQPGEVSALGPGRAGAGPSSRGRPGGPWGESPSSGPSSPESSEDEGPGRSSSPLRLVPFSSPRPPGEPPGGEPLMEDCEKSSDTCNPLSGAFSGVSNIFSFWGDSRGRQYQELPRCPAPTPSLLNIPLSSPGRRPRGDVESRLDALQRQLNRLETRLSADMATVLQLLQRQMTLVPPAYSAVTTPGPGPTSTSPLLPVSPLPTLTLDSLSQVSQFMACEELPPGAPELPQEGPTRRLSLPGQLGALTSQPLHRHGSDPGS", "assay": "primary screen, population patch clamp on CHO cells stably expressing hERG; higher = less effect of the substance", "units": {"hERG current change (%, negative = inhibition) at 10uM": "%"}, "values": [
      {"compound": "O=C(Nc1ccc(Cl)cc1)N1CCCN(Cc2ccccc2F)C1", "hERG current change (%, negative = inhibition) at 10uM": -26.3},
      {"compound": "O=C(COc1ccccc1)N1CCN(S(=O)(=O)c2ccc(Cl)cc2)CC1", "hERG current change (%, negative = inhibition) at 10uM": -2.27},
      {"compound": "CCn1cc(CN2CCCC(C(=O)Nc3ccc(-c4nc5ccccc5[nH]4)cc3)C2)c(C)n1", "note": "(stereo not shown)", "hERG current change (%, negative = inhibition) at 10uM": -21},
      {"compound": "N#CCC(=O)NNC(=S)NC(=O)C(c1ccccc1)c1ccccc1", "hERG current change (%, negative = inhibition) at 10uM": 5.41},
      {"compound": "CCOC(=O)C(=CNNc1cccc(Cl)c1)C(=O)OCC", "hERG current change (%, negative = inhibition) at 10uM": 15.5},
      {"compound": "CC1CC(c2ccccc2)n2nc(NC(=O)c3cccs3)nc2N1", "note": "(stereo not shown)", "hERG current change (%, negative = inhibition) at 10uM": 16.6},
      {"compound": "COc1ccc(-n2cnc3cc(NCc4ccco4)ccc32)cc1", "hERG current change (%, negative = inhibition) at 10uM": -67.3},
      {"compound": "N#Cc1ccc(OCC(=O)N2CCN(S(=O)(=O)c3cccc(Cl)c3)CC2)cc1", "hERG current change (%, negative = inhibition) at 10uM": -71.4},
      {"compound": "O=C(N/N=C/c1ccc(N2CCOCC2)cc1)c1ccc(NS(=O)(=O)c2cccs2)cc1", "hERG current change (%, negative = inhibition) at 10uM": 9.69},
      {"compound": "Cn1c(Br)nc2c1c(=O)n(Cc1ccccc1)c(=O)n2C", "hERG current change (%, negative = inhibition) at 10uM": -10.2},
      {"compound": "COc1ccc(C(=O)NC(=S)SCC(=O)O)cc1", "hERG current change (%, negative = inhibition) at 10uM": 21.8},
      {"compound": "C[C@H]1CN=C(Nc2ccccc2)N1CCc1ccc(F)cc1", "hERG current change (%, negative = inhibition) at 10uM": -46.3},
      {"compound": "O=C(CSc1ccc(-c2ccco2)nn1)c1ccccc1", "hERG current change (%, negative = inhibition) at 10uM": -9.74},
      {"compound": "Cc1c(Cl)cnc(NC(=O)COC(=O)c2ccc3ncsc3c2)c1Cl", "hERG current change (%, negative = inhibition) at 10uM": -2.49},
      {"compound": "Cc1ccnc(NC(=O)C2CCN(S(=O)(=O)c3ccc4ccccc4c3)CC2)c1", "hERG current change (%, negative = inhibition) at 10uM": 7.94},
      {"compound": "CCCc1cc(=O)oc2cc(OC(C)C(=O)NCCCn3ccnc3)ccc12", "note": "(stereo not shown)", "hERG current change (%, negative = inhibition) at 10uM": -42.1},
      {"compound": "CC1=C(C(=O)NCCN2CCN(C)CC2)C2(CCC(C)CC2)OC1=O", "note": "(stereo not shown)", "hERG current change (%, negative = inhibition) at 10uM": 6.17},
      {"compound": "CCn1cnc2cc(NCc3ccc(C)cc3)ccc21", "hERG current change (%, negative = inhibition) at 10uM": -40.4},
      {"compound": "COc1ccc(N2CCOCC2)c(NC(=O)c2ccco2)c1", "hERG current change (%, negative = inhibition) at 10uM": -73.1},
      {"compound": "CCNC(=O)CC1C(=O)N(c2ccccc2)C(=O)N1CCC(C)C", "note": "(stereo not shown)", "hERG current change (%, negative = inhibition) at 10uM": 5.26},
      {"compound": "CCOC(=O)c1sc(NC(=O)CSc2nc(C)cc(C)c2C#N)c(C#N)c1C", "hERG current change (%, negative = inhibition) at 10uM": 8.19},
      {"compound": "Cc1cc(C(F)(F)F)nn1Cc1n[nH]c(=S)n1-c1ccc(Cl)cc1", "hERG current change (%, negative = inhibition) at 10uM": 20.3},
      {"compound": "CC(C)CCN(CC(=O)NC1CCCC1)C(=O)C(=O)Nc1ccc2c(c1)OCCO2", "hERG current change (%, negative = inhibition) at 10uM": 11},
      {"compound": "CCOCCCNC(=O)Cc1ccc(OC)c(OC)c1", "hERG current change (%, negative = inhibition) at 10uM": 14.1},
      {"compound": "COC(=O)COc1ccc(C(C2C(=O)CC(C)(C)CC2=O)C2C(=O)CC(C)(C)CC2=O)cc1", "hERG current change (%, negative = inhibition) at 10uM": 15.8},
      {"compound": "Cc1cccc(OCCCCn2c(CO)nc3ccccc32)c1", "hERG current change (%, negative = inhibition) at 10uM": -5.5},
      {"compound": "CCCCNC(=O)C(C#N)c1nc2ccccc2nc1N1CCN(c2ccccc2F)CC1", "note": "(stereo not shown)", "hERG current change (%, negative = inhibition) at 10uM": 4.79},
      {"compound": "Cc1ccccc1-n1ncc2c1CC(C)(C)CC2NC(=O)C1=CC(=O)CC(C)(C)O1", "note": "(stereo not shown)", "hERG current change (%, negative = inhibition) at 10uM": -4.61},
      {"compound": "CCn1cc(C(=O)N2CCN(c3ccc(OC)cc3)CC2)c2cc(OC)c(OC)cc2c1=O", "hERG current change (%, negative = inhibition) at 10uM": -33.8},
      {"compound": "Cc1ccc(C)c(S(=O)(=O)N2CCN(c3nc(-c4cccnc4)nc4ccccc34)CC2)c1", "hERG current change (%, negative = inhibition) at 10uM": 1.45},
      {"compound": "CC1(C)C[C@H](O)[C@]2(CO)CC[C@]3(C)C(=CCC4[C@@]5(C)CC[C@H](O)C(C)(C)C5CC[C@]43C)[C@@H]2C1", "note": "(stereo partly shown)", "hERG current change (%, negative = inhibition) at 10uM": -13.9},
      {"compound": "O=C(c1cc(N2C(=O)C3C4CCC(C4)C3C2=O)ccc1Cl)N1CCCCCC1", "note": "(stereo not shown)", "hERG current change (%, negative = inhibition) at 10uM": 3.82},
      {"compound": "CN(C)CCCn1c2c(c(SCC(=O)Nc3ccc4c(c3)OCO4)nc1=O)CCC2", "hERG current change (%, negative = inhibition) at 10uM": -10.7},
      {"compound": "CCOC(=O)C1(CCOc2ccccc2)CCN(Cc2cccc(F)c2)CC1", "hERG current change (%, negative = inhibition) at 10uM": -65.4},
      {"compound": "O=C1c2ccccc2NC(c2ccccc2)N1Cc1ccccc1", "note": "(stereo not shown)", "hERG current change (%, negative = inhibition) at 10uM": -35.2},
      {"compound": "CCOc1cc(/C=N/NC(=O)CN2CCCCC2)ccc1OCc1ccccc1", "hERG current change (%, negative = inhibition) at 10uM": -59.9},
      {"compound": "OCCC1CN(C/C=C/c2ccco2)CCN1Cc1ccccc1", "note": "(stereo not shown)", "hERG current change (%, negative = inhibition) at 10uM": -8.57},
      {"compound": "Cc1ccc(S(=O)(=O)N(C)c2nc3ccccc3n3c(C(C)C)nnc23)cc1", "hERG current change (%, negative = inhibition) at 10uM": -28.1},
      {"compound": "COc1ccc(NS(=O)(=O)c2cccc(NC(=O)NC3CCCCC3)c2)cc1", "hERG current change (%, negative = inhibition) at 10uM": -4.21},
      {"compound": "COC1=CC(=O)C[C@@H](C)[C@]12Oc1c(Cl)c(OC)cc(OC)c1C2=O", "hERG current change (%, negative = inhibition) at 10uM": -9.99},
      {"compound": "C=CCOc1ccccc1CN1CCC(n2nccc2NC(=O)c2ccccc2)CC1", "hERG current change (%, negative = inhibition) at 10uM": -64.4},
      {"compound": "Cc1cc(=O)n2c3ccccc3n(CC(O)CN3CCCCC3)c2c1C#N", "note": "(stereo not shown)", "hERG current change (%, negative = inhibition) at 10uM": -53.2},
      {"compound": "O=C(Nc1cc([N+](=O)[O-])ccc1N1CCCC1)c1cccs1", "hERG current change (%, negative = inhibition) at 10uM": -65.4},
      {"compound": "O=C(Nc1ccc(Br)cc1F)c1ccc2c(c1)OCCO2", "hERG current change (%, negative = inhibition) at 10uM": 12.3},
      {"compound": "CC(=O)c1ccc(NC(=O)C2CC(c3ccc(F)cc3)=NO2)cc1", "note": "(stereo not shown)", "hERG current change (%, negative = inhibition) at 10uM": -6.78},
      {"compound": "O=C(CCSCCc1ccccn1)Nc1nccs1", "hERG current change (%, negative = inhibition) at 10uM": 30.1},
      {"compound": "Cc1ccc(C(=O)NCCCN2CCOCC2)o1", "hERG current change (%, negative = inhibition) at 10uM": 30.3},
      {"compound": "COc1ccc(CNC(=O)C(C)n2nc(C)c3c(C)n(-c4ccc(C)cc4)nc3c2=O)cc1", "note": "(stereo not shown)", "hERG current change (%, negative = inhibition) at 10uM": -50.1},
      {"compound": "COc1ccc(C)cc1NC(=O)CN1CCN(c2ccccn2)CC1", "hERG current change (%, negative = inhibition) at 10uM": -11.7}
    ]}
  ]
}
